From ChEMBL document CHEMBL3988442, “University of Dundee, Small-Polar-MMV Screening Library” (2021)
In all, about 69,000 compounds went through this assay and about 950 (1.4%) showed an effect of 50% or more. For the sample, strong results were picked, then their nearest neighbours and some compounds at random.

Tested on: Mycobacterium tuberculosis
Test: Cornell M. t heat shock assay; note: in the data most compounds retested in dose-response had high values
Type: functional, organism-based
Design: dose or concentration left out as unconfirmed

Row | Compound | Percent Effect
1 | Cc1csc(CN2CC[C@H]3C[C@H](c4nc(C)no4)O[C@@H]3C2)n1.O=C(O)C(F)(F)F | -42.3%
2 | O=S1(=O)C[C@@H]2[C@H](C1)N(Cc1cc(Cl)cc(Cl)c1)CCN2CCO | -5.541%
3 | Cc1nc(CN2C[C@@H]3COC[C@]3(COCC(=O)N(C)C)C2)cs1.O=C(O)C(F)(F)F | -21.91%
4 | COc1cccc(CNCc2nc3ccccc3c(=O)[nH]2)c1 | 81.36%
5 | COCCNC(=O)c1cn(C(C)(C)C)c2ncccc12 | 84.66%
6 | O=C(NCCCNc1ccc(C(F)(F)F)cn1)c1ccc(F)cc1 | 26.36%
7 | CN(C)CCN1CCC2(CCN(C(=O)c3cccc(F)c3)CC2)C1=O.O=C(O)C(F)(F)F | -26.99%
8 | CSCCC(O)C(=O)N1CCN(Cc2cccc(Cl)c2)CC1 (centres undefined) | 31.13%
9 | COCCN(C/C=C/c1ccccc1)Cc1nccs1 | 1.581%
10 | COCC1CC2(CCN(c3ccc(C)nn3)CC2)CN1C(C)C.O=C(O)C(F)(F)F (centres undefined) | -4.94%
11 | CCN(CC)c1nc(Nc2cccc(C(C)O)c2)nc2ccccc12 (centres undefined) | 99.47%
12 | CN1CCCC1c1cncc(C(=O)NCCN2CCCCC2)n1 (centres undefined) | -9.497%
13 | CC(C)c1nn(C)c(Cl)c1CNCc1ccc2c(c1)OCO2.Cl | 15.25%
14 | Cc1cccc(CN2CCO[C@H]3[C@@H](OCc4ccncc4)CC[C@@H]32)n1.O=C(O)C(F)(F)F.O=C(O)C(F)(F)F.O=C(O)C(F)(F)F | -9.598%
15 | CNC(=O)NC(=O)CN1CCN(CC2CC2)c2ccccc21 | 34.37%
16 | O=C(c1ccc(-c2cccc3c2CCNC3)o1)N1CCCCC1 | 37.05%
17 | Cn1cc(CN2CCC(F)(F)C3(CCN(c4ncccn4)C3)C2)cn1.O=C(O)C(F)(F)F.O=C(O)C(F)(F)F (centres undefined) | -18.65%
18 | Cc1ccc2c(c1)OCCCC2NCc1nccn1Cc1ccccc1 (centres undefined) | 101.1%
19 | COCCN(C)c1ccc(NCc2cscn2)nc1 | 13.97%
20 | COCCn1cncc1CN1CCC(C(C)=O)(c2ccccc2)CC1 | -3.844%
21 | c1ccc(-c2nc(CN3CCc4c(ncn4C4CC4)C3)cs2)cc1 | 62.99%
22 | Cc1cc(CN2CCC(CNC(=O)c3nccc4ccccc34)C2)[nH]n1 (centres undefined) | 59.25%
23 | Cc1cccc2nc(CN3CCCC3Cn3cccn3)cn12 (centres undefined) | 71.56%
24 | CCC(C)NC(=O)CS(=O)(=O)Cc1nc(-c2cccs2)no1 (centres undefined) | 65.94%

Row | Compound | Percent Effect
25 | Cn1ccnc1CN1CCc2onc(COCC3CC3)c2C1.O=C(O)C(F)(F)F | 34.07%
26 | CN(C)C(=O)[C@H]1CO[C@H]2CCN(c3ncc(F)cn3)C[C@H]2C1.O=C(O)C(F)(F)F | 5.292%
27 | CNC(=O)c1cc2c(nc1N(C)C)CCN(c1ncc(C)cn1)CC2.O=C(O)C(F)(F)F | 38.06%
28 | CC(C)n1c2ccccc2c2c1cc(C(=O)O)n2C(=O)N(C)C | 64.45%
29 | Cc1nc(C)n(CC2CCCN(c3ncnc4sccc34)C2)n1 (centres undefined) | 24.39%
30 | Cn1cccc1C(=O)N1CCC2(CCN2c2ncccn2)C1.O=C(O)C(F)(F)F (centres undefined) | 8.832%
31 | CCC(=O)N1C[C@@H]2CCN(c3cnccn3)C[C@@H]2C1.O=C(O)C(F)(F)F | -28.75%
32 | CC(=O)N1CCC2(CC1)CNc1c(F)cccc12.Cl | 12.35%
33 | O=C(CC1CCCC1)N1CCC(c2cc3ncccc3c(O)n2)CC1 | 63.36%
34 | CC(C)CCNC(=O)c1csc(NC2CC2)n1 | 43.35%
35 | O=C(CN1CCCC(c2ccn[nH]2)C1)Nc1nc2c(s1)CCCC2 (centres undefined) | 102.5%
36 | O=C(C[S+]([O-])Cc1cccc(Cl)c1)NC1CCCC1 (centres undefined) | -6.776%
37 | Cc1nc(CN2CCc3ncnc(-c4ccc(F)cc4)c3CC2)cs1.O=C(O)C(F)(F)F | -9.802%
38 | Cc1ccc(C(C)NC(=O)CSCC(N)=O)cc1 (centres undefined) | 15.53%
39 | Cc1ccc(C(CCNCCN(C)C)C2CCOC(C)(C)C2)cc1.O=C(O)C(=O)O (centres undefined) | 1.762%
40 | CCN1CCc2c(sc3c2C(=O)NC(/C=C\c2ccccc2)N3)C1 (centres undefined) | -24.35%
41 | CC(C)c1nn(C)c(N(C)C)c1CNC(C)c1ccc2c(c1)OCO2.Cl (centres undefined) | 11.17%
42 | Cc1ccnc(NCCSc2nccn2C)n1 | 9.062%
43 | CCN(CC)C1CCN(C(=O)c2cc3cc(C)cc(C)c3nc2C)CC1.Cl | 6.865%
44 | O=C(CCc1cc(O)no1)N1CCC(Cc2ccc(F)cc2)CC1 | 4.65%
45 | Cl.Cl.O=C(NCc1cncc2c1CCN(C1CCOCC1)C2)c1ccco1 | 7.016%
46 | COc1cccc(CC2CCCN2Cc2nccn2C)c1 (centres undefined) | 0.2214%
47 | CCCN(CC)c1cc(C2CCNCC2)nc(C)n1 | -15.84%
48 | COc1ccc(Oc2ncccc2NC(=O)N2CC[C@H](O)C2)cc1 | -5.111%

Row | Compound | Percent Effect
49 | COCCN1CCC(c2nc3ccc(NC4CCC4)cn3n2)CC1.O=C(O)C(F)(F)F | 43.84%
50 | Cc1ccc2c(n1)N(CCn1cccn1)CCN(C1CCOCC1)C2.O=C(O)C(F)(F)F.O=C(O)C(F)(F)F | -10.35%
51 | Cl.c1nc(N2CCOCC2)sc1-c1cncn1CCCN1CCCCC1 | -3.925%
52 | CCCC(O)CN1CCC(=O)N(C)Cc2cc(F)ccc21 (centres undefined) | 66.32%
53 | Cc1ccc(Cl)cc1N1CCC(CNC(=O)CCn2ccnn2)C1 (centres undefined) | 62.44%
54 | CN(CCCc1cc(-c2ccc(F)cc2)n(C)n1)CC(=O)NC(N)=O | 24.77%
55 | CN1CC(=O)N(c2ccsc2)CC12CCN(C(=O)Nc1ccccc1)C2.O=C(O)C(F)(F)F (centres undefined) | -18.81%
56 | Cc1csc(Nc2cc(C3CCCCN3C)nc(C)n2)n1 (centres undefined) | -8.179%
57 | COc1c(CNC(c2cccc(F)c2)c2nccn2C)c(C)nn1C (centres undefined) | -20.66%
58 | CN(C)CC1CN(Cc2cccc(C#N)c2)Cc2nccn2C1.O=C(O)C(F)(F)F.O=C(O)C(F)(F)F (centres undefined) | -5.749%
59 | CC(C)N1CCO[C@H]2CN(C(=O)c3ccccn3)C[C@H]21.O=C(O)C(F)(F)F.O=C(O)C(F)(F)F | -26.06%
60 | CC(=O)N1CCC(c2nc3ccc(NC4CCC4)cn3n2)CC1.O=C(O)C(F)(F)F | 21.7%
61 | CC(=O)c1ccc(NC(=O)NCc2cccc(N(C)C)n2)cc1C | 63.04%
62 | COCCNC(=O)C[C@@H]1COC[C@H]2CN(CC3CCOCC3)C[C@@H]12.O=C(O)C(F)(F)F | -14.59%
63 | Cc1cc(NCc2nnc3n2CCC3)n2nc(C)c(C)c2n1 | -14.51%
64 | COCCN1CCC2(CC1)CN(C(=O)N(C)C)c1ccc(C)cc12.O=C(O)C(F)(F)F | -10.15%
65 | Cn1ccc(C(=O)Nc2nccn2Cc2ccccc2Cl)cc1=O | 54.71%
66 | COc1cccc(COCC(O)CN(C)c2ccc(C)cc2C)c1 (centres undefined) | -34.76%
67 | Cc1cc(NCCNc2cccnc2)nc(-c2ccccc2O)n1 | 65.56%
68 | Cc1cc(C(=O)N2CCN(c3nc4c(C)cccc4s3)CC2)no1 | 96.55%
69 | O=C(NC1CCC1)[C@H]1C[C@@H]2CN(CC3CC3)C[C@H]1O2.O=C(O)C(F)(F)F | 18.28%
70 | CC(Cn1cccn1)NCc1csc(-c2ncccn2)n1 (centres undefined) | -0.311%
71 | Cc1cc(NCc2ccc(C#N)cc2)n2nc(C)cc2n1 | -9.847%
72 | N#Cc1ccc(C(=O)N2CC[C@H]3[C@@H]2CCC(=O)N3c2cccnc2)cc1.O=C(O)C(F)(F)F | 0.7242%

Row | Compound | Percent Effect
73 | CC(C)C(C)NC(=O)c1ncn2c1CN(C)S(=O)(=O)c1ccccc1-2.O=C(O)C(F)(F)F (centres undefined) | -5.107%
74 | CC(C)NC(=O)N1CC(=O)c2sc(NC3CCCCC3)nc2C1 | 1.144%
75 | O=C(Nc1cccnc1)[C@H]1C[C@@H]2CN(S(=O)(=O)C3CC3)C[C@H]1O2 | -11.95%
76 | Fc1ccc(CN2CCC3(CC2)CCN(c2ncccn2)CC3)cc1.O=C(O)C(F)(F)F.O=C(O)C(F)(F)F | -1.526%
77 | O=C(N[C@@H]1CN(Cc2ccccc2)C[C@@H]2CCCO[C@@H]21)C1CC1.O=C(O)C(F)(F)F | -8.331%
78 | COc1cc(CNCC(O)c2ccc(C)cc2)cc2c1OCO2.Cl (centres undefined) | -8.52%
79 | Cl.c1cnc(Nc2cncc(C3CCCN3)n2)cn1 (centres undefined) | 54.88%
80 | Cc1ccc2c(c1)CN(C(=O)c1ccncc1)C(CN(C)C)CO2.Cl (centres undefined) | -12.12%
81 | Cc1nc2c(C)cccc2cc1C(=O)N1CCC2(CC1)NCCNC2=O | -15.56%
82 | COc1ccc2nc(C)c(C(=O)NCCN3CCS(=O)(=O)CC3)cc2c1 | 0.03382%
83 | Cn1cc(CN2CCc3c(nc(-c4ccccn4)[nH]c3=O)C2)cn1 | -205.6%
84 | Cl.NC(=O)C1CNCCN1C(=O)COc1ccccc1 (centres undefined) | -11.48%
85 | CCN(Cc1cccc(Cl)c1)Cc1ncc(C(C)(C)C)o1 | -28.51%
86 | O=C(O)C(F)(F)F.O=C(c1cscn1)N1CCC2(CN(Cc3ccoc3)C2)C1 | -1.882%
87 | CC(C)NC(=O)c1nc2c(s1)CCCN2Cc1ccccc1 | 16.22%
88 | CN(C)C(=O)CN1CCOCC2(C1)CN(c1ncccn1)CCO2.O=C(O)C(F)(F)F (centres undefined) | -21.69%
89 | CC(C)NC(=O)c1csc(NC2CC2)n1 | 28.59%
90 | O=C(O)C(F)(F)F.c1cnc(N2CCO[C@H]3[C@H](OCC4CCOCC4)CC[C@@H]32)nc1 | 52.27%
91 | CCc1n[nH]c(C(=O)NCCn2ccnc2C)c1C | -101%
92 | Cl.Cl.O=C([C@H]1CCCN1)N1CC2(CCNCC2)c2cc(Cl)ccc21 | -22.31%
93 | Cc1ccc(S(=O)(=O)Nc2ccc(N3CCSCC3)c(C(=O)O)c2)s1 | -1.51%
94 | Cc1cnn(CCNCc2ccc(OCc3csc(C)n3)cc2)c1 | 5.493%
